Assay results as given in PubChem BioAssay (Tox21).
Inconclusive results are not listed. Some compounds were tested as several samples or in several runs, with calls that do not always agree. Active and inactive are the calls of the source. Unless noted, the call rests on the fitted dose curve.

Legend:
[1] = target: Gonadotropin-releasing hormone receptor (Homo sapiens) (UniProt P30968); assay: Human gonadotropin-releasing hormone receptor (GnRHR) small molecule agonists, calcium flux assay in GnRHR-HEK293 cells (AID 1920063); further: nearly all actives have a fitted effect of over 35% in size
Sequence of Gonadotropin-releasing hormone receptor (Homo sapiens) (P30968 whole entry, looked up): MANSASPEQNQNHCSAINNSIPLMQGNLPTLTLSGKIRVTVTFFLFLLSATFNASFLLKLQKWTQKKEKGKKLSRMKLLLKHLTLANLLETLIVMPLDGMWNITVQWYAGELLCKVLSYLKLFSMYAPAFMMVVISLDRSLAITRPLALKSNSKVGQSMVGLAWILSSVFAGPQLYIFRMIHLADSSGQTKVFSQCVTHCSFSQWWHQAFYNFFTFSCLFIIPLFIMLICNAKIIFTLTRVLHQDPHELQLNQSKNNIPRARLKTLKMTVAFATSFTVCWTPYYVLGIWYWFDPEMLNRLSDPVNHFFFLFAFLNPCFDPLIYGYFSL
Outline: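 Agonist activity was measured as intracellular calcium flux in HEK293 cells engineered to stably express human GnRHR. After dye loading for 1 hour at 37 C, compounds in DMSO were added and fluorescence was followed for 3 minutes.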

[2] = target: KiSS-1 receptor (Homo sapiens) (UniProt Q969F8); assay: Human kisspeptin (KISS1R) small molecule agonists, calcium flux assay in KISS1R-HEK293 cells (AID 1920064; active means well fitted activation curve with a large enough effect in the repeat runs)
Sequence of KiSS-1 receptor (Homo sapiens) (Q969F8 whole entry, looked up): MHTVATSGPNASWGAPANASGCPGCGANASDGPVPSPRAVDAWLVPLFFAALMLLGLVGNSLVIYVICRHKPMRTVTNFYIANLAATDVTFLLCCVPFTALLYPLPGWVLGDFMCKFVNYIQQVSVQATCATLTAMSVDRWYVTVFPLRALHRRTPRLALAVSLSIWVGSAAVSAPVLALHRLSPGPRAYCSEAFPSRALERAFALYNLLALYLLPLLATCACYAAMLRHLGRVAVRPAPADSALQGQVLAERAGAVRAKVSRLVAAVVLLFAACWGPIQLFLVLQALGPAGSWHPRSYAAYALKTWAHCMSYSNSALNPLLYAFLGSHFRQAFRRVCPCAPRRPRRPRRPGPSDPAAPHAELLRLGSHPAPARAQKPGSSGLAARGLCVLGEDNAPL
Outline: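 Agonist activity is monitored as intracellular calcium rise in engineered HEK293 cells carrying human KISS1R. Cells are dye-loaded for 1 h at 37 C before compound addition, and fluorescence is recorded for 3 min.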

[3] = G protein-coupled receptor (GPCR) small molecule agonists, calcium flux assay: HEK293 wild type cell line counter screen (AID 1920065)
Outline: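 Seed cells, incubate 18 h (37 C, 5% CO2); add calcium dye, 1 h at 37 C; pin-transfer compounds, ATP control or DMSO; read fluorescence 480/540 nm each second for 3 min.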

[4] = p53 small molecule agonists, cell-based qHTS assay with human liver microsomes (AID 1963577);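 further: p53 response element beta-lactamase reporter cells with liver microsomes plus NADPH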
Outline: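 16 h, 37 C exposure of p53RE-bla cells to compounds with human liver microsomes and NADPH (0.5 mg/mL final each); detection via LiveBLAzer mixture, 2 h dark at room temperature.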

[5] = p53 small molecule agonists, cell-based qHTS assay with human liver microsomes: qHTS cell viability counter screen (AID 1963579); further: nearly all actives have a fitted effect of over 45% in size
Outline: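 In this multiplexed counter screen, the reporter plates were subsequently treated with CellTiter-Glo so that cell viability, reflected by luminescence, could be recorded for p53RE-bla cells dosed 16 h with compounds under microsomal activation (HLM and NADPH).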

[6] = target: 5-hydroxytryptamine receptor 2A (Homo sapiens) (UniProt P28223); assay: 5-hydroxytryptamine receptor 2A (HTR2A) small molecule antagonists, cell-based qHTS assay (AID 1963586); further: nearly all actives have a fitted effect of over 45% in size
Sequence of 5-hydroxytryptamine receptor 2A (Homo sapiens) (P28223 whole entry, looked up): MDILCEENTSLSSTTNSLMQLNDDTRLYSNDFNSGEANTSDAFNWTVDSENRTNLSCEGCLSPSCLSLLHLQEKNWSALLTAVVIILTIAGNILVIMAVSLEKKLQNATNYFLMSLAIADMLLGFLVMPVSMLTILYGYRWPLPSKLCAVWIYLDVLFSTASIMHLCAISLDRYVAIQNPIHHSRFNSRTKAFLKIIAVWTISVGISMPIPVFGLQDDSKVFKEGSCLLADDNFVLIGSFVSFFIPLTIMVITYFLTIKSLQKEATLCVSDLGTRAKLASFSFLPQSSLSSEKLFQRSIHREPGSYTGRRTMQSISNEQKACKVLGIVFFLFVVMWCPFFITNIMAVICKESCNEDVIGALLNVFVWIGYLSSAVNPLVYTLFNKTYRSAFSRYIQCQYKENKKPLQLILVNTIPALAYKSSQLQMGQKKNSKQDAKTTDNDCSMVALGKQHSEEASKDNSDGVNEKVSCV
Outline: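 CHO cells stably expressing human HTR2A were plated for 18 h at 37 C, then loaded with calcium dye for 1 h. Compounds were preincubated 5 min at room temperature before DOI (4 nM solution) was added. Kinetic fluorescence was read for 3 min.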

[7] = target: 5-hydroxytryptamine receptor 2A (Homo sapiens) (UniProt P28223); assay: 5-hydroxytryptamine receptor 2A (HTR2A) small molecule agonists, cell-based qHTS assay (AID 1963587); further: nearly all actives have a fitted effect of over 30% in size
Outline: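 CHO cells stably expressing human HTR2A, plated 18 h, loaded with calcium dye 1 h at 37 C. Agonist mode: compounds added and intracellular calcium fluorescence recorded kinetically for 2 min at 1 sec intervals.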

[8] = target: Muscarinic acetylcholine receptor M1 (Homo sapiens) (UniProt P11229); assay: Cholinergic receptor muscarinic 1 (CHRM1) small molecule antagonists, cell-based qHTS assay (AID 1963588); further: nearly all actives have a fitted effect of over 40% in size
Sequence of Muscarinic acetylcholine receptor M1 (Homo sapiens) (P11229 whole entry, looked up): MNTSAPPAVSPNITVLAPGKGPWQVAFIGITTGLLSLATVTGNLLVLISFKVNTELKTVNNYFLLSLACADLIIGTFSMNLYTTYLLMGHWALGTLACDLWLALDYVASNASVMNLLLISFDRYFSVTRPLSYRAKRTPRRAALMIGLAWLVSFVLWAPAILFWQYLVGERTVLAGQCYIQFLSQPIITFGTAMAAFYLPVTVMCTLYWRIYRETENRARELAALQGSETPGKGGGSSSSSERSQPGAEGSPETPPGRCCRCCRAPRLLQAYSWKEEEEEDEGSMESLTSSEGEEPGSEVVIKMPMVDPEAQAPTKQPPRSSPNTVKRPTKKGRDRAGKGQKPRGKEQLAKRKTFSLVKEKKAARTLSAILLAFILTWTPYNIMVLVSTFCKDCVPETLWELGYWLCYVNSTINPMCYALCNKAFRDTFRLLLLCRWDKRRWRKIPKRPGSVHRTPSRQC
Outline: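 Compounds were tested at 15 concentrations in three independent runs. Dye-loaded CHRM1-CHO cells were exposed 5 min at room temperature before stimulation by acetylcholine added at 50nM. Intracellular calcium was read kinetically on FDSS for 3 min.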

[9] = target: Beta-2 adrenergic receptor (Homo sapiens) (UniProt P07550); assay: Adrenergic beta2 receptor (ADRB2) small molecule antagonists, cell-based qHTS assay (AID 1963592); further: nearly all actives have a fitted effect of over 50% in size; further: potency means the concentration at half of the fitted maximal effect; on activity change, negative = inhibition: series mostly up to about 92 µM
Sequence of Beta-2 adrenergic receptor (Homo sapiens) (P07550 whole entry, looked up): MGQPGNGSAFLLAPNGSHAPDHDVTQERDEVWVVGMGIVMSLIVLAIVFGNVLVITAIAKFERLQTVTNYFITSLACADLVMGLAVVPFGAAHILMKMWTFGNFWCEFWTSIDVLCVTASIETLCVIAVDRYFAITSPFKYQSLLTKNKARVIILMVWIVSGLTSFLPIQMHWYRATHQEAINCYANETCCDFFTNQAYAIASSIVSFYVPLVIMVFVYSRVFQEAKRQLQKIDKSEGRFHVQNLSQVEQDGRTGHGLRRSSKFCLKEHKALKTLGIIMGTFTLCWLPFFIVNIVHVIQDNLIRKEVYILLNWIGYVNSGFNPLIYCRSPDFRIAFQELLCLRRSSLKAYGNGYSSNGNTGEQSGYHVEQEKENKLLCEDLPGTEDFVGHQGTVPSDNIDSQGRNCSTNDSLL
Outline: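 Assay format: CHO-ADRB2 cells, 18-20hr seeding at 37C/5% CO2, then compound plus 1nM isoproterenol agonist mix for 0.5hr RT. Homogeneous time-resolved fluorescence cAMP detection after 1hr, expressed as 665/615 nm ratio.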

[10] = target: D(2) dopamine receptor (Homo sapiens) (UniProt P14416); assay: Dopamine D2 receptor (DRD2) small molecule agonists, cell-based qHTS assay (AID 1963594); further: nearly all actives have a fitted effect of over 35% in size; further: potency means the concentration at half of the fitted maximal effect
Sequence of D(2) dopamine receptor (Homo sapiens) (P14416 whole entry, looked up): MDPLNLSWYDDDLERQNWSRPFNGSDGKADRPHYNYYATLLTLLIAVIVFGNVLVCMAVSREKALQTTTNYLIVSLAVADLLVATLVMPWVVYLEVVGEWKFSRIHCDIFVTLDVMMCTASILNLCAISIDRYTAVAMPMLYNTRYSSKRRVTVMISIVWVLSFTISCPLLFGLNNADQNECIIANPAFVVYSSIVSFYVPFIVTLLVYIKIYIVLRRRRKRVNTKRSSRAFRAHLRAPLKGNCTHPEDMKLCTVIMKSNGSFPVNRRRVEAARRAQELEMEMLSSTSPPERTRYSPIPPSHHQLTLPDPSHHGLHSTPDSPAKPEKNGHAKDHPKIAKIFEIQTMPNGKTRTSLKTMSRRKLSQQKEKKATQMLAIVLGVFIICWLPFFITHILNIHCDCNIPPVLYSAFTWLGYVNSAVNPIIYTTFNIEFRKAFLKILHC
Outline: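 HEK293 cells stably expressing human DRD2, pre-treated with PDE inhibitor Ro20-1724 (0.1 mM final) and compound 10 min at room temperature, then stimulated with NKH477 (200nM […]) for 30 min. cAMP read by HTRF (665/620 nm).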

[11] = target: D(2) dopamine receptor (Homo sapiens) (UniProt P14416); assay: Dopamine D2 receptor (DRD2) small molecule antagonists, cell-based qHTS assay (AID 1963595; active means well fitted inhibition curve with a large enough effect in the signal ratio in the repeat runs, with a control signal flat; the % refers to the signal ratio; further: potency means the concentration at half of the fitted maximal effect)
Outline: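 HEK293 cells stably expressing DRD2, preincubated with 0.1 mM Ro20-1724 and compounds 10 min, were stimulated with 200 nM NKH477 plus 12 nM quinpirole for 30 min at room temperature; cAMP measured by HTRF (665/620 nm).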

[12] = p53 small molecule agonists, cell-based qHTS assay: qHTS cell viability counter screen (AID 1963581); further: nearly all actives have a fitted effect of over 45% in size
Outline: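 Viability was counter-screened in parallel with the p53 agonist reporter by measuring intracellular ATP luminescence in the same HCT-116 p53RE-bla wells after 16 h compound treatment at 37 C.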

[13] = target: Muscarinic acetylcholine receptor M1 (Homo sapiens) (UniProt P11229); assay: Cholinergic receptor muscarinic 1 (CHRM1) small molecule agonists, cell-based qHTS assay (AID 1963589); further: nearly all actives have a fitted effect of over 35% in size
Outline: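 Cells were plated and incubated 18 h at 37 C/5% CO2, loaded with calcium dye for 1 h at 37 C, then treated with compounds in DMSO. Fluorescence was recorded kinetically at 1 sec intervals.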

[14] = cAMP Responsive Elements (CRE) small molecule agonists, cell-based qHTS assay (AID 1963590)
Outline: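 Cells carrying a CRE-driven beta-lactamase reporter (HEK 293T) are seeded, incubated overnight (18 h), and treated with test compounds for 3 h at 37 C; reporter activity is then detected with a FRET substrate after 2 h at room temperature.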

[15] = cAMP Responsive Elements (CRE) small molecule antagonists, cell-based qHTS assay (AID 1963591; active means well fitted inhibition curve with a large enough effect in the signal ratio in the repeat runs, not every such curve was filed as active; the % refers to the signal ratio)
Outline: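 Cells (CRE-bla HEK 293T, DMEM with 10% dialyzed FBS and 25 mM HEPES) are seeded and incubated 18 h. Compounds are added with NKH477 agonist at 0.25 uM final for 3 h, then FRET substrate for 2 h.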

[16] = p53 small molecule agonists, cell-based qHTS assay with rat liver microsomes: qHTS cell viability counter screen (AID 1963580); further: nearly all actives have a fitted effect of over 45% in size; further: potency means the concentration at half of the fitted maximal effect
Outline: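 Cytotoxicity counter screen: intracellular ATP measured by CellTiter-Glo luminescence in the same wells as the beta-lactamase reporter read, on HCT-116 p53RE-bla cells exposed 16 h at 37 C to compounds with rat liver microsomes and NADPH, each 0.5 mg/mL final.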

[17] = target: Beta-2 adrenergic receptor (Homo sapiens) (UniProt P07550); assay: Adrenergic beta2 receptor (ADRB2) small molecule agonists, cell-based qHTS assay (AID 1963593);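 further: CHO cells stably overexpressing human ADRB2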
Outline: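 CHO cells stably over-expressing ADRB2 were plated overnight at 37C, then dosed with compounds plus a stimulation mix containing 100uM IBMX and 25uM Ro-20-1724 for 0.5hr at room temperature. cAMP was measured by HTRF competition, 1hr.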

[18] = p53 small molecule agonists, cell-based qHTS assay (AID 1963582; active means well fitted activation curve with a large enough effect in the signal ratio in the repeat runs, not every such curve was filed as active; the % refers to the signal ratio)
Outline: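 Cells carrying a p53-responsive bla reporter are treated with test compounds for 16 h at 37 C; beta-lactamase activity is then detected with LiveBLAzer B/G FRET substrate after 2 h at room temperature.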

[19] = p53 small molecule agonists, cell-based qHTS assay with rat liver microsomes (AID 1963578)
Outline: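 With rat liver microsomes and NADPH present (0.5 mg/mL final each), p53RE-bla cells are treated with compound for 16 h at 37 C. LiveBLAzer detection mixture is then applied for 2 h at room temperature in the dark.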
On the % scale 0 is the no-effect control and ±100 the full control effect.

O=Cc1ccc(Cl)c([N+](=O)[O-])c1
inactive: Potency [1] | Potency [2] | Potency [3] | Potency [4] | Potency [5] | Potency [6] | Potency [7] | Potency [8] | Potency [9] | Potency [10] | Potency [11]

O=CO
inactive: activity change [1] 0% [at 5.22 µM, stronger effect = higher value] | activation [2] 4.55% [at 6.97 µM] | activation [3] -0.0753% [at 5.23 µM] | activity change, negative = cytotoxicity [5] -2.15% [at 5.99 µM] | activity change, negative = cytotoxicity [12] -6.99% [at 5.99 µM] | activity, negative = inhibition [6] 0.711% [at 5.62 µM] | activation [7] 0.778% [at 7.02 µM] | activity, negative = inhibition [8] 7.62% [at 5.58 µM] | activation [13] -0.0923% [at 6.97 µM] | activation [14] 0.47% [at 8.39 µM] | activity change, negative = inhibition [15] -5.34% [at 8.39 µM] | activity change, negative = inhibition [9] 1.71% [at 8.39 µM] | activation [10] 0.218% [at 8.39 µM] | activity change, negative = inhibition [11] -7.6% [at 8.38 µM]

CN(C/C=C/C#CC(C)(C)C)Cc1cccc2ccccc12
inactive: Potency [1] | Potency [2] | Potency [3] | Potency [4] | Potency [5] | Potency [16] | Potency [12] | Potency [17]

O=C(OCC(O)CO)c1ccccc1Nc1ccnc2cc(Cl)ccc12 (centres undefined)
inactive: Potency [1] | Potency [2] | Potency [3] | Potency [5] | Potency [12] | Potency [6] | Potency [13] | Potency [9] | Potency [17] | Potency [10] | Potency [11]

Nc1ccc([N+](=O)[O-])cc1O
inactive: Potency [1] | Potency [2] | Potency [3] | Potency [4] | Potency [5] | Potency [6] | Potency [7] | Potency [8] | Potency [13] | Potency [14] | Potency [15]

O=C(O)CN(CCN(CC(=O)O)CC(=O)O)CC(=O)O
inactive: activity change [1] 0.111% [at 2.04 µM, stronger effect = higher value] | activation [2] -1.01% [at 2.72 µM] | activation [3] 0.597% [at 2.04 µM] | activation [4] -9.46% [at 2.33 µM] | activity change, negative = cytotoxicity [5] -15.2% [at 2.33 µM] | activity change, negative = cytotoxicity [12] 1.99% [at 2.33 µM] | activation [18] -4.53% [at 2.33 µM] | activity, negative = inhibition [6] -0.852% [at 2.12 µM] | activation [7] -0.659% [at 2.65 µM] | activity, negative = inhibition [8] 37.7% [at 2.17 µM] | activation [13] -0.34% [at 2.72 µM] | activation [14] 0.14% [at 3.27 µM] | activity change, negative = inhibition [15] 1.65% [at 3.27 µM] | activity change, negative = inhibition [9] 4.71% [at 3.27 µM] | activation [17] 11.4% [at 3.27 µM] | activation [10] 2.74% [at 3.27 µM] | activity change, negative = inhibition [11] 8.25% [at 3.28 µM]

CC1(CO)CN(c2ccccc2)NC1=O (centres undefined)
inactive: Potency [1] | Potency [2] | Potency [3] | Potency [19] | Potency [5] | Potency [16] | Potency [12] | Potency [18] | Potency [6] | Potency [7] | Potency [8] | Potency [13] | Potency [14] | Potency [15] | Potency [9] | Potency [17] | Potency [10] | Potency [11]

CN1C(=O)c2ccccc2C1=O
inactive: Potency [1] | Potency [2] | Potency [3] | Potency [4] | Potency [5] | Potency [12] | Potency [18] | Potency [6] | Potency [7] | Potency [13] | Potency [14] | Potency [15] | Potency [11]
active: Potency [9] 54.5 µM

CCN(Cc1cccc(S(=O)(=O)O)c1)c1ccc(C(=C2C=CC(=[N+](CC)Cc3cccc(S(=O)(=O)O)c3)C=C2)c2ccccc2S(=O)(=O)[O-])cc1
inactive: Potency [1] | Potency [2] | Potency [3] | Potency [18] | Potency [6] | Potency [7] | Potency [8] | Potency [13] | Potency [14] | Potency [15]
active: Potency [16] 20.5 µM

O=C1N=C(O)CN1/N=C/c1ccc(-c2ccc([N+](=O)[O-])cc2)o1
inactive: Potency [1] | Potency [2] | Potency [3] | Potency [5] | Potency [16] | Potency [12] | Potency [7] | Potency [8] | Potency [13] | Potency [10] | Potency [11]

CCCC(=O)Nc1ccc(OCC(O)CNC(C)C)c(C(C)=O)c1 (centres undefined)
inactive: Potency [1] | Potency [2] | Potency [3] | Potency [12] | Potency [14] | Potency [15] | Potency [11]
active: Potency [10] 18.8 µM

COC(=O)C1=C(C)NC(C)=C(C(=O)OC)C1c1ccccc1[N+](=O)[O-]
68.7 µM (active) and inactive: Potency [11]
inactive: Potency [1] | Potency [2] | Potency [3] | Potency [12] | Potency [18] | Potency [14] | Potency [9] | Potency [10]

CN1[C@@H]2CC[C@H]1CC(OC(=O)C(CO)c1ccccc1)C2 (some centres undefined)
inactive: Potency [1] | Potency [2] | Potency [3] | Potency [14] | Potency [15] | Potency [9] | Potency [10] | Potency [11]

CC(C)(C(=O)O)c1ccc(C(O)CCCN2CCC(C(O)(c3ccccc3)c3ccccc3)CC2)cc1 (centres undefined)
inactive: Potency [1] | Potency [2] | Potency [12] | Potency [18] | Potency [14] | Potency [15] | Potency [9] | Potency [10] | Potency [11]

CNCCCN1c2ccccc2CCc2ccccc21
inactive: Potency [1] | Potency [2] | Potency [3] | Potency [18] | Potency [14] | Potency [15]

O=C(O)c1cn(C2CC2)c2cc(N3CCNCC3)c(F)cc2c1=O
inactive: Potency [1] | Potency [2] | Potency [3] | Potency [12] | Potency [14] | Potency [15] | Potency [10] | Potency [11]
